# Inconclusive results are not listed. Entries that show only a call come without a potency. The source made the active and inactive calls. Unless noted, calls come from the whole dose curve; as a rule, active = well fitted cell-killing curve with a large enough effect; inconclusive = small, poorly fitted or top-dose-only effect; inactive = flat fitted curve, though single readings scatter.
# Columns and labels:
# [1] = Cell Viability - LYMP2-019 (AID 973); note: nearly all actives have a fitted effect of over 55% in size
# Outline: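 AC50 values come from Hill-equation fits of luminescent intracellular ATP (CellTiter-Glo, 30 min, room temperature) following 24 h compound exposure at 37 C. Cells: LYMP2-019 lymphoblastoid line, 2500 per well, in complete culture medium.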
# [2] = Cell Viability - LYMP2-021 (AID 974); note: nearly all actives have a fitted effect of over 55% in size
# Outline: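 AC50 values come from Hill-equation fits to CellTiter-Glo luminescence (ATP content), read after 24 hour compound exposure at 37 C of 2500 LYMP2-021 lymphoblastoid cells/well; tetraoctylammonium bromide as positive control.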
# [3] = Cell Viability - LYMP2-023 (AID 975);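 note: cellular ATP measured by luciferase luminescence as viability proxy; series mostly up to about 92 µM; nearly all actives have a fitted effect of over 55% in size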
# Outline: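 Intracellular ATP, read by CellTiter-Glo luminescence, reports viability after 24 hr compound exposure at 37 C. 2500 lymphoblastoid cells/well (LYMP2-023) seeded 5 hr beforehand; Hill fits give AC50; positive control tetraoctylammonium bromide.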
# [4] = Cell Viability - LYMP2-025 (AID 976); note: series mostly up to about 92 µM
# Outline: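 Cytotoxicity read as loss of intracellular ATP (luciferase luminescence) after 24 h compound treatment at 37 C. Uses LYMP2-025 lymphoblastoid cells in 1536-well format; Hill-equation modelling gives AC50; tetraoctylammonium bromide as positive control.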
# [5] = Cell Viability - LYMP2-002 (AID 977); note: series mostly up to about 92 µM
# Outline: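 In this qHTS viability screen, 2500 human lymphoblastoid cells per well receive compound for 24 hr at 37 C, and luciferase-based ATP luminescence gives the viability signal. Tetraoctylammonium bromide serves as positive control.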
# [6] = Cell Viability - LYMP2-007 (AID 979);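 note: cells exposed to compound for 24 h before reading; nearly all actives have a fitted effect of over 60% in size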
# Outline: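 AC50 values come from Hill-equation fits of luminescent intracellular ATP (CellTiter-Glo, 30 min, room temperature) following 24 h compound exposure at 37 C. Cells: LYMP2-007 lymphoblastoid line, 2500 per well, in complete culture medium.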
# [7] = Cell Viability - LYMP2-008 (AID 980); note: nearly all actives have a fitted effect of over 60% in size
# Outline: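 Cytotoxicity determined from ATP-dependent luciferase luminescence (CellTiter-Glo) following 24 h compound exposure of human lymphoblastoid LYMP2-008 cells at 37 C. Concentration-response data fitted to the Hill equation to give AC50.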
# [8] = Cell Viability - LYMP2-010 (AID 981); note: nearly all actives have a fitted effect of over 55% in size
# Outline: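 CellTiter-Glo ATP luminescence measured cytotoxicity after 24 h compound exposure at 37 C. LYMP2-010 cells were seeded at 2500/well, with tetraoctylammonium bromide as control; concentration-response curves gave AC50 values by the Hill equation.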
# [9] = Cell Viability - LYMP2-012 (AID 982)
# [10] = Cell Viability - LYMP2-014 (AID 983); note: series mostly up to about 92 µM; nearly all actives have a fitted effect of over 50% in size
# Outline: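 Intracellular ATP loss, read by luciferase luminescence, measures acute cytotoxicity after 24 h compound exposure of lymphoblastoid LYMP2-014 cells (2500/well, 37 C). Concentration-response data fitted to the Hill equation for AC50.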
# [11] = Cell Viability - LYMP2-016 (AID 984); note: nearly all actives have a fitted effect of over 55% in size
# Outline: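 qHTS, 1536-well: 2500 LYMP2-016 cells/well, 5 hr 37 C, compound added, 24 hr 37 C, CellTiter-Glo 30 min RT, luminescence. Tetraoctylammonium bromide positive control. AC50 via Hill fit.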
# [12] = Cell Viability - LYMP2-018 (AID 985); note: nearly all actives have a fitted effect of over 50% in size
# Outline: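 Viability read as CellTiter-Glo luminescence (cellular ATP) after 24 hr compound exposure at 37 C of 2500 LYMP2-018 lymphoblastoid cells/well, pre-plated 5 hr. Hill-equation modelling gave AC50.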
# [13] = Cell Viability - LYMP2-020 (AID 986)
# Outline: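 Cytotoxicity in qHTS format: luminescent ATP readout from CellTiter-Glo after 24 h compound exposure at 37 C in complete medium. LYMP2-020 lymphoblastoid cells were seeded at 2500/well; concentration-response data fitted to the Hill equation for AC50.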
# [14] = Cell Viability - LYMP2-022 (AID 987); note: nearly all actives have a fitted effect of over 55% in size
# Outline: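 Cytotoxicity read as decreased cellular ATP (CellTiter-Glo luminescence, 30 min room temperature) after 24 hours compound exposure of 2500 lymphoblastoid LYMP2-022 cells/well at 37 C. Concentration-response data fitted with standard Hill equation for AC50.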
# [15] = Cell Viability - LYMP2-024 (AID 988); note: nearly all actives have a fitted effect of over 60% in size
# Outline: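 Cytotoxicity was taken as a decrease in ATP (CellTiter-Glo luminescence) after 24 hr compound exposure at 37 C of LYMP2-024 lymphoblastoid cells, 2500 cells/well. Concentration-response data were fitted to the Hill equation to give AC50.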
# [16] = Cell Viability - LYMP2-026 (AID 989); note: nearly all actives have a fitted effect of over 50% in size
# Outline: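 Cytotoxicity read as ATP-dependent luminescence (CellTiter-Glo, 30 min room temperature) after 24 h compound treatment at 37 C. LYMP2-026 lymphoblastoid line seeded at 2500 cells/well; AC50 derived by standard Hill equation.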
# [17] = Cell Viability - LYMP1-002 - Assay at 24 hr (AID 993)
# Outline: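 qHTS cytotoxicity at 24 h: CellTiter-Glo ATP luminescence in lymphoblastoid line LYMP1-002 incubated with compound at 37 °C. Concentration-response modeled with the Hill equation for AC50; tetraoctylammonium bromide served as positive control.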
# [18] = Cell Viability - LYMP1-002 - Assay at 40 hr (AID 994); note: nearly all actives have a fitted effect of over 60% in size
# Outline: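 Cytotoxicity was read as loss of cellular ATP (CellTiter-Glo luminescence) after 40 hr compound exposure at 37 C of 2500 LYMP1-002 lymphoblastoid cells per well. Concentration-response data were fitted with the standard Hill equation to give AC50.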
# [19] = biological target: Bile acid receptor (Homo sapiens) (UniProt Q96RI1); assay: qHTS assay for small molecule antagonists of farnesoid X receptor signaling (AID 588526; calls by dose curve)
# Bile acid receptor (Homo sapiens), sequence (Q96RI1 whole entry, looked up): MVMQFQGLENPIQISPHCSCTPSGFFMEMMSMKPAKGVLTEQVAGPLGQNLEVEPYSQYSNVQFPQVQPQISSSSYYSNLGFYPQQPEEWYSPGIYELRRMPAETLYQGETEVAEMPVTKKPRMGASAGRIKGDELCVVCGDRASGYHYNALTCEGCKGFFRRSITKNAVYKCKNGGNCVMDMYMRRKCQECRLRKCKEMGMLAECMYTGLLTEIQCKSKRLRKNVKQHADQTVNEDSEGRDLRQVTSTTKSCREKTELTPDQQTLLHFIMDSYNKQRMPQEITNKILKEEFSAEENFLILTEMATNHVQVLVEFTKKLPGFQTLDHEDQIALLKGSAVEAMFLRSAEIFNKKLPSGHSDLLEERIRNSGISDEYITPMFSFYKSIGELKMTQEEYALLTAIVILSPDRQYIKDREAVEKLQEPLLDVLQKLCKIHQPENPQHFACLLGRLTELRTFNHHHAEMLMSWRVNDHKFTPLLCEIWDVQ
# Outline: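 Concentration-response titrations were fitted to the Hill equation for half-maximal inhibition and maximal response, with data normalised to 50 uM chenodeoxycholic acid and DMSO control wells. Cells: FXR-UAS-bla HEK293T, dialyzed FBS.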
# [20] = biological target: Glucocorticoid receptor (Homo sapiens) (UniProt P04150); assay: qHTS assay for small molecule agonists of glucocorticoid receptor signaling (AID 588532; active = well fitted curve in the direction sought with a large enough effect in the signal ratio, with a control signal flat; the % refers to the signal ratio); details: HeLa MMTV-bla, beta-lactamase ratio, agonist, 18 h; stronger effect = higher value; percent of dexamethasone control, DMSO zero
# Glucocorticoid receptor (Homo sapiens), sequence (P04150 whole entry, looked up): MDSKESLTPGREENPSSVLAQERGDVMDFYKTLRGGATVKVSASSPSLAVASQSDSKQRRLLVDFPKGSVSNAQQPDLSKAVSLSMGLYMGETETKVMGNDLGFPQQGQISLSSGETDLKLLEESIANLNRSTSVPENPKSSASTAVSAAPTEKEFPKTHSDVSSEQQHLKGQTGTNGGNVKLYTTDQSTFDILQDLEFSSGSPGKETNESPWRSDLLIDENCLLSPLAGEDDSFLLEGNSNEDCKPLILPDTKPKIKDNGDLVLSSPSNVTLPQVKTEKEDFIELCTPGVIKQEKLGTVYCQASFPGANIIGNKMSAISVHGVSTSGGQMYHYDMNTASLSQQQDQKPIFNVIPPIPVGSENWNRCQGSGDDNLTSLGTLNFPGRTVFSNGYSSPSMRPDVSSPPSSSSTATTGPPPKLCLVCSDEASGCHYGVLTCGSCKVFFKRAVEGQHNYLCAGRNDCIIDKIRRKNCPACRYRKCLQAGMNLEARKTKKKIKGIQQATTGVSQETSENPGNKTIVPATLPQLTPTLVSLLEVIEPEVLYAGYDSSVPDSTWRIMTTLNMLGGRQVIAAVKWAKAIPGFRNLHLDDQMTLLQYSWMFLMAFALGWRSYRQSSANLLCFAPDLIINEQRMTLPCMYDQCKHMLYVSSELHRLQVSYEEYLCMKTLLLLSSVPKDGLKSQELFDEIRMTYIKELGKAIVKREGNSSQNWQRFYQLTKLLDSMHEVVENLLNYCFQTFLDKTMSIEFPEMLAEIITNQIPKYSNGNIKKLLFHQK
# Outline: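 Titration series, up to 92 uM, applied to GRE-bla HeLa cells for 18 h at 37 C. Detection by CCF4 FRET substrate after 2 h at RT.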
# [21] = qHTS assay for small molecule antagonists of peroxisome proliferator-activated receptor delta signaling (AID 588535; active = well fitted inhibition curve with a large enough effect in the signal ratio, with a control signal flat, not every such curve was filed as active; the % refers to the signal ratio;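 for max response: cells co-treated with a PPAR-delta agonist as stimulator during compound exposure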); details: HEK293T PPARd-UAS-bla, beta-lactamase FRET ratio, 18 h; 460 nm channel
# Outline: (§1)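 Inhibition of PPAR-delta response element-driven beta-lactamase expression is measured in HEK293T cells exposed to a compound titration series for 18 hrs at 37 C. Half-maximal inhibition comes from Hill equation fitting.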
# [22] = biological target: Peroxisome proliferator-activated receptor delta (Homo sapiens) (UniProt Q03181); assay: as above
# Peroxisome proliferator-activated receptor delta (Homo sapiens), sequence (Q03181 whole entry, looked up): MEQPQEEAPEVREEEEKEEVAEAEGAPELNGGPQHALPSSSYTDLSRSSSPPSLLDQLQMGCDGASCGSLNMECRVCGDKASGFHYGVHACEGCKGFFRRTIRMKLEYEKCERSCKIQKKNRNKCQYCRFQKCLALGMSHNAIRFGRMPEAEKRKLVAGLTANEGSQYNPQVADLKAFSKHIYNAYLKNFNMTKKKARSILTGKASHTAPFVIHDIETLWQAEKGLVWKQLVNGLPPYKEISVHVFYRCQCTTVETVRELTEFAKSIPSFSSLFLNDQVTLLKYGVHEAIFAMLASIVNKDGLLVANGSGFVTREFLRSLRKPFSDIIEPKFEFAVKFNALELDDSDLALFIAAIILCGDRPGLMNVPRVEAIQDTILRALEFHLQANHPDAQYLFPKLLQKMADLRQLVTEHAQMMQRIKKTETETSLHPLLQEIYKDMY
# Outline: as §1
# [23] = biological target: Peroxisome proliferator-activated receptor gamma (Homo sapiens) (UniProt P37231); assay: qHTS assay for small molecule agonists of peroxisome proliferator-activated receptor gamma signaling (AID 588536; active = well fitted curve in the direction sought with a large enough effect in the signal ratio, with a control signal flat, not every such curve was filed as active; the % refers to the signal ratio)
# Peroxisome proliferator-activated receptor gamma (Homo sapiens), sequence (P37231 whole entry, looked up): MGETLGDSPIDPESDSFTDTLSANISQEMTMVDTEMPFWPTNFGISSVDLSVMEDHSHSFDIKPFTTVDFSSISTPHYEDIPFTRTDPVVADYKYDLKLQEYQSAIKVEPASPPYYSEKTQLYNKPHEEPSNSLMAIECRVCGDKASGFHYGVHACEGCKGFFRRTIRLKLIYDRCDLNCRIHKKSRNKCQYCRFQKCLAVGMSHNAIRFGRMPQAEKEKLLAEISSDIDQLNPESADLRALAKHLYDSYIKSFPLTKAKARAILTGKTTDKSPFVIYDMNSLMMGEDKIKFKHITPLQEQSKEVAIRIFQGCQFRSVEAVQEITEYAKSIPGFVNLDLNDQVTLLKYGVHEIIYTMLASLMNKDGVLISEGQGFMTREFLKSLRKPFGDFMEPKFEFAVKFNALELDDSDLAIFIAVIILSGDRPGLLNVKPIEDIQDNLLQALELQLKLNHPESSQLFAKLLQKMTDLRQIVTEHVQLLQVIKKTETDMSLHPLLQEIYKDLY
# Outline: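 Beta-lactamase reporter read-out: CCF4 fluorescence (ex 405, em 460/530 nm) after 2 h at RT. HEK293 GeneBLAzer cells were treated for 16 h at 37 C. Hill fits gave EC50 and efficacy versus 2 uM rosiglitazone (100%) and DMSO (0%).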
compound,measurement,setting,value
CCCCCC/C(C=O)=C\c1ccccc1,Potency,[1],inactive
same,Potency,[2],inactive
same,Potency,[3],inactive
same,Potency,[4],inactive
same,Potency,[5],inactive
same,Potency,[6],inactive
same,Potency,[7],inactive
same,Potency,[8],inactive
same,Potency,[9],inactive
same,Potency,[10],inactive
same,Potency,[11],inactive
same,Potency,[12],inactive
same,Potency,[13],inactive
same,Potency,[14],inactive
same,Potency,[15],inactive
same,Potency,[16],inactive
same,Potency,[17],inactive
same,Potency,[18],inactive
same,Potency,[19],inactive
same,activation,[20],-2.77% (inactive)
same,max response,[21],24.4%
same,outcome,[22],inactive
same,outcome,[23],inactive

# — PubChem BioAssay (NCATS)
